Screening data as filed in PubChem BioAssay.
Cycloheximide cs = counter-screen for Shiga toxin inhibitors: cycloheximide protein synthesis inhibition. cell reporter, cycloheximide protein synthesis inhibition counterscreen. max response, %. 300,000 tested, 12% active. AID 2314; in the data active = max response mostly above about 13%, no sharp cut-off; inactive = mostly below about 14%; also: read at 38.3 µM for the half of the compounds with a filed dose
LmPK inhibitor = inhibitors of Leishmania mexicana pyruvate kinase | purified LmPK, Kinase-Glo ATP luminescence, 1 h | Potency, µM (series often up to 57.5 µM), usual class: inhibitors | 290,000 tested, 0.37% active | AID 1721
Target sequence (Q27686 whole entry, looked up): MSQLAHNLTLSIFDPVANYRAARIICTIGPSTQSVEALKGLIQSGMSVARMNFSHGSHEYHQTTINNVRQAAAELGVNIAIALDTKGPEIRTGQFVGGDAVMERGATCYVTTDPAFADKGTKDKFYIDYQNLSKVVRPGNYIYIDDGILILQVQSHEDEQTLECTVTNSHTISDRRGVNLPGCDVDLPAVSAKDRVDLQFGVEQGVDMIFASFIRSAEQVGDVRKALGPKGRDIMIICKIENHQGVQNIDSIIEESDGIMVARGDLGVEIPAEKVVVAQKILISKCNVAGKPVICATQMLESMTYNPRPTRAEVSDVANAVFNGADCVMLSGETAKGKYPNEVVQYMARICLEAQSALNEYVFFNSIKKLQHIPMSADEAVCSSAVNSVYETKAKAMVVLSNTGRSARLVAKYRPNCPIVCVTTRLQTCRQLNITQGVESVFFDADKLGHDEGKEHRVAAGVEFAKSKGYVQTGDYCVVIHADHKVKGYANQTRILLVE
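qHTS format; LmPK 0.1 nM; substrates PEP 0.5 mM and ADP 0.1 mM. One-hour room-temperature incubation, then coupled luciferase luminescence; 0.5 nM enzyme wells mark activation.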
Pf growth 96h = inhibits malaria parasite growth, 96 h; P. falciparum luciferase reporter growth, 96 h; Potency, µM (doses to about 28.7 µM), most hits filed as inhibitors; 320,000 tested, 6.9% active
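Infected RBCs, 2% Hct / 0.05% parasitemia final; luciferase-reporter P. falciparum; cpd 96 h, 37 C, 5% CO2; luciferase detection reagent; luminescence.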
Pf growth 48h = P. falciparum growth inhibition at 48 hours (one generation) | Potency, µM (titrated, usually from 28.7 µM), hits mostly inhibitors | 310,000 tested, 5.9% active | AID 504832 | P. falciparum luciferase growth in erythrocytes, 48 h
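Read-out is firefly luciferase luminescence from an integrated reporter in P. falciparum, so falling signal marks reduced parasite growth. Infected erythrocytes were at 2% hematocrit and 0.1% parasitemia (final) in Albumax-supplemented RPMI 1640.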
Shiga inhibitor = inhibitors of Shiga toxin in Vero cells; Vero cells, Shiga toxin protein synthesis inhibition reporter; inhibition, % at 38.7 µM; 290,000 tested, 9.2% active; in the data active = inhibition mostly above about 28%, no sharp cut-off; inactive = mostly below about 43%
Hits are given with their value; [ ] = dose if it differs, or a comment. Hits are enriched below; roughly 22% of the tested compounds scored in any of these assays. Unless noted, calls follow the shape of the dose curve; as a rule, active = well fitted inhibition curve with a large enough effect; inconclusive = small, poorly fitted or top-dose-only effect, or another doubt; inactive = no such curve, though single readings can be large or run the other way.

Screening COC(=O)c1ccc(NC(=O)CCOc2ccccc2)cc1 returned Cycloheximide cs 22, LmPK inhibitor inactive, Pf growth 96h inactive[5.75 µM], Pf growth 48h inactive and Shiga inhibitor inactive.
O=C(NCC1CCCO1)C1CC(=O)N(c2ccccc2)C1 (stereo not drawn) was read as Cycloheximide cs inactive, LmPK inhibitor inactive, Pf growth 96h inactive, Pf growth 48h inconclusive and Shiga inhibitor inactive.
For O=C(CSc1nc2ccc(Cl)cc2[nH]1)NCCc1ccccc1 the results were Cycloheximide cs inactive, LmPK inhibitor inactive, Pf growth 96h inactive, Pf growth 48h inactive and Shiga inhibitor inactive.
COc1ccc(CCNC(=O)c2c(O)c3ccccc3[nH]c2=O)cc1OC was read as Cycloheximide cs inactive, LmPK inhibitor inactive, Pf growth 96h inactive, Pf growth 48h inconclusive and Shiga inhibitor inactive.
`COC(=O)Nc1ccc2[nH]cc(CCNC(C)=O)c2c1` gave Cycloheximide cs inactive and Shiga inhibitor inactive.
For O=C(Nc1ccc2c(c1)CCC2)C1CCCN(c2ncccn2)C1 (stereo not drawn) the results were Cycloheximide cs 38, LmPK inhibitor inactive, Pf growth 96h inactive, Pf growth 48h inactive and Shiga inhibitor 43.
For CCC(=O)N1CC2(CC(c3cccc(NC(=O)COc4ccc(Cl)cc4)c3)=NO2)C[C@@H]1C(N)=O (stereo partly drawn) the results were Cycloheximide cs inactive, LmPK inhibitor inactive, Pf growth 96h inconclusive, Pf growth 48h inconclusive and Shiga inhibitor inactive.
`CCN(CC)S(=O)(=O)c1ccc(-c2nnc(SCc3nnc(-c4ccccc4)o3)o2)cc1` gave Cycloheximide cs inactive, LmPK inhibitor inactive, Pf growth 96h 3.7µM, Pf growth 48h inactive and Shiga inhibitor inactive.
For Cn1c(=O)c(C(=O)COc2ccc(F)cc2Cl)c(N)n(Cc2ccccc2)c1=O the results were Cycloheximide cs inactive, LmPK inhibitor inactive, Pf growth 96h inconclusive, Pf growth 48h inactive and Shiga inhibitor inactive.
Screening O=C(NCc1ccccc1Cl)C1CCCN1C(=O)Nc1ccccc1 (stereo not drawn) returned Cycloheximide cs inactive, LmPK inhibitor inactive, Pf growth 96h inactive, Pf growth 48h inactive and Shiga inhibitor inactive.
Screening CC(=O)c1cccc(NC(=O)C2(c3ccccc3)CC2(Cl)Cl)c1 (stereo not drawn) returned Cycloheximide cs inactive, LmPK inhibitor inactive, Pf growth 96h inactive, Pf growth 48h inconclusive and Shiga inhibitor inactive.
For CCCn1c(SCC(=O)NCCc2ccccc2)nnc1C(C)C the results were Cycloheximide cs inactive, LmPK inhibitor inactive, Pf growth 96h inactive, Pf growth 48h inactive and Shiga inhibitor inactive.
`CCOc1cccc(-c2c(C(=O)N/N=C(\C)c3ccccn3)nnn2-c2nonc2N)c1` gave Cycloheximide cs inactive, LmPK inhibitor inactive, Pf growth 96h 3.7µM, Pf growth 48h inconclusive and Shiga inhibitor inactive.
For CCCc1nn(C)c(C(N)=O)c1[N+](=O)[O-] the results were Cycloheximide cs inactive, LmPK inhibitor inactive, Pf growth 96h inconclusive, Pf growth 48h inactive and Shiga inhibitor inactive.
`NC(=NC1CCCCC1)NS(=O)(=O)c1ccccc1` gave Cycloheximide cs inactive, LmPK inhibitor inactive, Pf growth 96h inactive, Pf growth 48h inactive[0.00184 µM] and Shiga inhibitor inactive.
Screening Cc1cc(/C=C2/C(=O)NN(c3ccccc3)C2=O)c(C)n1-c1cccc(O)c1 returned Cycloheximide cs 57.4, LmPK inhibitor inactive, Pf growth 96h inactive, Pf growth 48h inactive and Shiga inhibitor 59.7.
Screening CCc1nc2oc3cc(OC)ccc3c(=O)c2c(=O)n1Cc1ccco1 returned Cycloheximide cs inactive, LmPK inhibitor inactive, Pf growth 96h inconclusive, Pf growth 48h 12µM and Shiga inhibitor inactive.
For O=C(Nc1cccc(Cl)c1)c1cnccn1 the results were Cycloheximide cs 15.5, LmPK inhibitor inactive, Pf growth 96h inactive and Pf growth 48h inactive.
Screening COc1ccc(CC2(CO)CCN(CC3=CC[C@H]4C[C@@H]3C4(C)C)CC2)cc1 returned Cycloheximide cs inactive, LmPK inhibitor inactive, Pf growth 96h inactive, Pf growth 48h 7.4µM and Shiga inhibitor inactive.
`CCOC(=O)c1ccc(NC(=O)Nn2cnnc2)cc1` gave Cycloheximide cs inactive, LmPK inhibitor inactive, Pf growth 96h inactive, Pf growth 48h inactive and Shiga inhibitor inactive.
For CC(C)OCCCNC(=O)CN1C(=O)CSc2ccc(S(=O)(=O)N3CCCCC3)cc21 the results were Cycloheximide cs inactive, LmPK inhibitor inactive, Pf growth 96h inactive, Pf growth 48h inconclusive and Shiga inhibitor inactive.
For CN(C)S(=O)(=O)c1ccc(C(=O)NCCSc2ccc(Br)cc2)cc1 the results were Cycloheximide cs inactive, LmPK inhibitor inactive, Pf growth 96h inactive, Pf growth 48h inactive and Shiga inhibitor inactive.
For CN(C)c1ccc(/C=N/N=C(N)N)cc1[N+](=O)[O-] the results were Cycloheximide cs inactive, LmPK inhibitor inactive, Pf growth 96h inactive, Pf growth 48h 2.1µM and Shiga inhibitor inactive.
CCN1C(=NCC(C)C)N[C@@H](c2ccccc2)[C@H](C(=O)OC)[C@H]1C was read as Cycloheximide cs inactive, LmPK inhibitor inactive, Pf growth 96h inconclusive, Pf growth 48h inactive and Shiga inhibitor inactive.
Screening CCCn1c(C(O)c2ccc(OC)c(OC)c2)nc2ccccc21 (stereo not drawn) returned Cycloheximide cs inactive, LmPK inhibitor inactive, Pf growth 96h inconclusive and Pf growth 48h inactive.
Screening CC(=O)c1sc(NC(=O)c2ccc(Cl)cc2)nc1C returned Cycloheximide cs 29.9, LmPK inhibitor inactive, Pf growth 96h inactive, Pf growth 48h inactive and Shiga inhibitor 71.0.
CCOC(=O)c1c(CN2CCN(C)CC2)n(C)c2cc(Br)c(OC)cc12 was read as Cycloheximide cs inactive, LmPK inhibitor inactive, Pf growth 96h inactive, Pf growth 48h 15µM and Shiga inhibitor inactive.
Screening Cc1cccc(NC(=O)CNC(=O)c2cccs2)n1 returned Pf growth 96h inactive and Pf growth 48h inactive.
Screening CC1CCCCN1C(=O)C(Cc1ccccc1)N1C(=O)C2CCCCC2C1=O (stereo not drawn) returned Cycloheximide cs inactive, LmPK inhibitor inactive, Pf growth 96h 13µM, Pf growth 48h inactive and Shiga inhibitor inactive.
For COCc1cc(O)c(O)c(O)c1-c1c(COC)cc(O)c(O)c1O the results were Cycloheximide cs inactive and Shiga inhibitor inactive.
COC(=O)c1ccc2c(=O)n(CC3CCCO3)c(SCC(=O)NCCc3ccc(S(N)(=O)=O)cc3)nc2c1 (stereo not drawn) was read as Cycloheximide cs inactive, LmPK inhibitor inactive, Pf growth 96h inconclusive, Pf growth 48h inactive and Shiga inhibitor inactive.
`C/C(=N\NC(=S)Nc1ccc(C)cc1)c1cccc(N)c1` gave Cycloheximide cs inactive, LmPK inhibitor inactive, Pf growth 96h inactive, Pf growth 48h inconclusive and Shiga inhibitor 54.
